Measured values published in PubChem BioAssay (NCI).
This is part of a sample that, as a whole, favours compounds with a hit. Of some 79,000 tested, about 15% had one in any assay. A number with no mark means an inactive call. Activity calls are given as the source filed them. Cut-off read from the data, not from the text of the source: active = growth inhibition above about 70%; inactive = the rest.

What was measured:
[1] = NCI Yeast Anticancer Drug Screen. Data for the rad50 strain (AID 155);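 note: 0% = growth of vehicle-only cultures of the same strain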; conditions: S. cerevisiae rad50 strain growth inhibition, hits give high values
How it was run: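 Cells are treated with compound, grown, and their growth is then scored against vehicle-only cultures of the same repair-deficient yeast strain.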

[2] = NCI Yeast Anticancer Drug Screen. Data for the mec2-1 strain (AID 157); conditions: S. cerevisiae mec2-1 strain, hits give high values
How it was run: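 Growth inhibition is read against vehicle-treated controls after compound exposure of the mec2-1 yeast strain, which is defective in DNA damage repair or cell cycle control.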

[3] = NCI Yeast Anticancer Drug Screen. Data for the sgs1 mgt1 strain (AID 161);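 note: 0% = growth of cultures given vehicle only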; conditions: S. cerevisiae sgs1 mgt1 strain, hits give high values
How it was run: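 Growth of a repair-deficient yeast mutant was monitored after compound treatment and expressed as inhibition relative to vehicle-treated cultures.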

[4] = NCI Yeast Anticancer Drug Screen. Data for the cln2 rad14 strain (AID 165);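 note: 0% = growth equal to vehicle treated cultures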; conditions: S. cerevisiae cln2 rad14 strain, hits give high values
How it was run: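 Growth inhibition, relative to vehicle-treated controls, is the read-out. The test organism is a yeast strain with defined genetic alterations, cln2 rad14.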

[5] = NCI Yeast Anticancer Drug Screen. Data for the bub3 strain (AID 167); conditions: S. cerevisiae bub3 mutant strain, hits give high values
How it was run: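 Part of a panel of yeast mutants defective in DNA damage repair or cell cycle regulation. Each strain is grown with compound, and inhibition is calculated relative to solvent-treated cultures.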

[6] = NCI Yeast Anticancer Drug Screen. Data for the mlh1 rad18 strain (AID 175); conditions: S. cerevisiae mlh1 rad18 strain growth inhibition, hits give high values
How it was run: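 Cells of a genetically altered yeast strain, deficient in DNA damage repair, were treated with compound. Their growth was then compared with that of vehicle-treated cultures to give inhibition.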

[7] = at 5.0 µM (retest, dose inferred, filed as 0.5)
[8] = at 50.0 µM (retest, dose inferred, filed as 5.0)

| Compound | growth inhibition [1, 7] | growth inhibition [1, 8] | growth inhibition ([1]; at 50.0 µM) | growth inhibition [2, 7] | growth inhibition [2, 8] | growth inhibition ([2]; at 50.0 µM) | growth inhibition [3, 7] | growth inhibition [3, 8] | growth inhibition ([3]; at 50.0 µM) | growth inhibition [4, 7] | growth inhibition [4, 8] | growth inhibition ([4]; at 50.0 µM) | growth inhibition [5, 7] | growth inhibition [5, 8] | growth inhibition ([5]; at 50.0 µM) | growth inhibition [6, 7] | growth inhibition [6, 8] | growth inhibition ([6]; at 50.0 µM) |
| --- | --- | --- | --- | --- | --- | --- | --- | --- | --- | --- | --- | --- | --- | --- | --- | --- | --- | --- |
| CCCCCCCCCCCN1C(=O)c2ccccc2S1(=O)=O | -3% | 78% (active) | -22.4% | -2% | 54% | 0.5% | 0% | 80% (active) | -11.4% | -14% | 34% | 58.8% | 0% | 79% (active) | 9.4% | 0% | 95% (active) | 32.4% |
| COCCOC1=C(Cl)C(=O)c2c(O)ccc(O)c2C1=O | 97% (active) | 98% (active) | 90.5% (active) | 99% (active) | 98% (active) | 90.7% (active) | 94% (active) | 99% (active) | 92.4% (active) | 69% | 99% (active) | 90.5% (active) | 100% (active) | 99% (active) | 90.3% (active) | 99% (active) | 98% (active) | 89.2% (active) |
| CN(C)C(=S)/N=c1\ss/c(=N\C(=S)N(C)C)n1-c1cccc(Cl)c1 | 6% | 8% | 95.9% (active) | 15% | 2% | 95.2% (active) | 4% | 12% | 94% (active) | 4% | -13% | 80.8% (active) | 3% | -4% | 96.2% (active) | 5% | 3% | 94.2% (active) |
| COC(=O)C1=C(/C=C/C(C)=O)NC(C)=C(C(=O)OC(C)C)C1c1ccccc1Cl (configuration not stated) | 40% | 95% (active) | 49.3% | 34% | 97% (active) | 62.5% | 37% | 96% (active) | 24.5% | 65% | 95% (active) | 33.5% | 40% | 97% (active) | 41.2% | 34% | 95% (active) | 51.4% |
| COc1ccc(CN2CCCN(Cc3ccc(OC)cc3OC)C2c2cc(Cl)ccc2O)c(OC)c1 | 7% | 87% (active) | 40.6% | 19% | 98% (active) | 51.4% | 2% | 88% (active) | 32.8% | 0% | 50% | 15.7% | -1% | 91% (active) | 5.1% | 17% | 97% (active) | 42% |
| O=[N+]([O-])C1(CO)COC(CCc2ccccc2)OC1 (configuration not stated) | -2% | 5% | 67.7% | 0% | 3% | 78.2% (active) | 2% | 5% | 82.3% (active) | 2% | 3% | 97.5% (active) | -2% | -3% | 65.5% | 0% | 3% | 98.4% (active) |
| CCCCCCCCCCCCCCCCNC(C)c1ccccc1 (configuration not stated) | 0% | -3% | 98.1% (active) | -1% | 9% | 98.7% (active) | 6% | 4% | 99% (active) | -9% | -4% | 97.5% (active) | -6% | -6% | 99% (active) | -2% | 9% | 98.3% (active) |
| CCCCC(Cc1ccccc1)(C(=O)O)c1ccccc1 (configuration not stated) | 11% | 98% (active) | 99% (active) | 18% | 98% (active) | 98.2% (active) | 16% | 99% (active) | 98.9% (active) | 31% | 99% (active) | 98% (active) | 3% | 97% (active) | 96% (active) | 14% | 99% (active) | 98.8% (active) |
| O=[N+]([O-])c1cc(CNCCO)c(O)c2ncccc12 | 99% (active) | 99% (active) | 98.7% (active) | 100% (active) | 99% (active) | 99.3% (active) | 99% (active) | 99% (active) | 99.2% (active) | 95% (active) | 98% (active) | 97.9% (active) | 99% (active) | 99% (active) | 99% (active) | 99% (active) | 99% (active) | 98.8% (active) |
| CN(C)C=C1C(Cl)=C(C=O)CC(C=O)=C1Cl | 2% | 24% | 12.3% | 3% | 26% | 23.1% | 3% | 36% | 63.7% | -2% | 3% | 40.3% | -2% | 9% | 18.5% | 0% | -12% | 89.5% (active) |
| OCCCCCCCCCl | 0% | 10% | 35.5% | -6% | 6% | 21.6% | 1% | 9% | 45.1% | 8% | 5% | 35.9% | -3% | 0% | -24.9% | -1% | 9% | 14.1% |
| CC1=NOC(=O)/C1=C/C=C/c1ccccc1 | -7% | 47% | 87.1% (active) | 3% | 79% (active) | 86.3% (active) | 9% | 89% (active) | 90.3% (active) | 22% | 28% | 40.1% | -23% | 66% | 60.8% | 2% | 80% (active) | 79.2% (active) |
| c1ccc2c(c1)CCN2CCc1c[nH]c2ccccc12 | 0% | 12% | 89.6% (active) | -5% | -12% | 91.8% (active) | -10% | 3% | 89.8% (active) | 23% | 31% | 89.8% (active) | -26% | 43% | 89.3% (active) | -14% | 21% | 88.5% (active) |
| O=C(O)c1cc(C(=O)O)c(C(=O)O)cc1C(=O)O.[NH-]C1CCCC1.[NH-]C1CCCC1.[NH-]C1CCCC1.[NH-]C1CCCC1.[Pt+2].[Pt+2] | 4% | 99% (active) | 99.5% (active) | 10% | 100% (active) | 99.6% (active) | 15% | 99% (active) | 99.5% (active) | 0% | 99% (active) | 99% (active) | -1% | 99% (active) | 99% (active) | 16% | 99% (active) | 99% (active) |
| Cn1nc(N)c2cccnc21 | 3% | 19% | -1.25% | -5% | 3% | 1.7% | -1% | 6% | 14.3% | 3% | 1% | 45.1% | 2% | 2% | -6.1% | 1% | 10% | 0.35% |
| O=P1(Cc2ccccc2)c2ccccc2-c2ccccc21 | -21% | 99% (active) | 85.6% (active) | -17% | 99% (active) | 91.1% (active) | -24% | 97% (active) | 88.9% (active) | -18% | 96% (active) | 89.4% (active) | -33% | 99% (active) | 88.7% (active) | 4% | 99% (active) | 84.3% (active) |
| O=c1ccnc(Nc2ccc[nH]c2=S)[nH]1 | -2% | -11% | 3.2% | 0% | -7% | -3.3% | -1% | -7% | 46.2% | -3% | -23% | 1.4% | 4% | 1% | 8.85% | -3% | -16% | 1.85% |
| COc1ccc(/C(=N\Nc2ccc(Br)cc2)c2ccccc2/C(=N/Nc2ccc(Br)cc2)c2ccccc2OC)cc1 | 1% | -3% | 96% (active) | -13% | 11% | 76.3% (active) | 5% | 18% | 97.2% (active) | 2% | 11% | 54.6% | -7% | 20% | 93.5% (active) | 11% | 33% | 96.3% (active) |
| COc1ccccc1NC(=O)/C(=C\N1C(=O)/C(=C/c2cc(OC)c(OC)c(OC)c2)SC1=S)C(C)=O | -11% | 9% | 46% | -12% | 14% | 13.4% | -8% | 35% | 74.2% (active) | -28% | 7% | 8.6% | -21% | -12% | 27.9% | -39% | 25% | 49.7% |
